Measured values taken from PubChem BioAssay (NCI).
Compounds without any hit were thinned out: in the full panel of roughly 83,000, 20% have a hit.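 Each cell line was grown in a 96-well plate and treated with one concentration of compound for 48 hours. Values below 10 were considered active.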 A number with no mark means an inactive call. Calls of active or inactive are those of the source.

How the values were obtained:
Experiment in all cases: NCI-60 one-dose screen, 48 h (100 = growth as untreated, 0 = no growth, -100 = all killed)
NCI-H226 lung = conditions: 10 µM unless noted
NCI-H322M lung = conditions: 10 µM unless noted
NCI-H522 lung = conditions: 10 µM unless noted
A549/ATCC NSCLC = conditions: 10 µM unless noted
HT29 colon = conditions: 10 µM unless noted
EKVX NSCLC = conditions: 10 µM unless noted
UO-31 renal = conditions: 10 µM unless noted
TK-10 renal = conditions: 10 µM unless noted
ACHN renal = conditions: 10 µM unless noted
CAKI-1 renal = conditions: 10 µM unless noted
RPMI-8226 leukemia = conditions: 10 µM unless noted
OVCAR-3 ovarian = conditions: 10 µM unless noted
HS 578T breast = conditions: 10 µM unless noted
HOP-62 NSCLC = conditions: 10 µM unless noted
HOP-92 NSCLC = conditions: 10 µM unless noted
COLO 205 colon = conditions: 10 µM
MOLT-4 leukemia = conditions: 10 µM
T-47D breast = conditions: 10 µM unless noted
UACC-62 melanoma = conditions: 10 µM unless noted

Row | Structure (SMILES) | growth (NCI-H226 lung) | growth (NCI-H322M lung) | growth (NCI-H522 lung) | growth (A549/ATCC NSCLC) | growth (HT29 colon) | growth (EKVX NSCLC) | growth (UO-31 renal) | growth (TK-10 renal) | growth (ACHN renal) | growth (CAKI-1 renal) | growth (RPMI-8226 leukemia) | growth (OVCAR-3 ovarian) | growth (HS 578T breast) | growth (HOP-62 NSCLC) | growth (HOP-92 NSCLC) | growth (COLO 205 colon) | growth (MOLT-4 leukemia) | growth (T-47D breast) | growth (UACC-62 melanoma)
1 | O=C(N/N=C/c1ccc(N(CCCl)CCCl)cc1)c1cc(=O)[nH]c(=O)[nH]1 | 5.48% (active) | 92.9% | 96.7% | 106% | 101% | 115% | 71.7% | 109% | 94.2% | 53.2% | 86.7% | 115% | 105% |  |  |  |  |  | 
2 | NCCc1cc(O)c(O)cc1O | 99.1% |  | -11.5% (active) | 100% | 98.8% | 102% |  | 95.3% | 87.4% | 100% | 48.4% | 111% | 120% | 105% | 85.4% | 106% | 86.5% | 100% | 
3 | CCCCCCCC(=O)OCC/C=C/C1OC1C1OC(=O)/C=C\C=C\c2nc(oc2C)/C=C(/C)CCC2OC2C1OC(=O)NC(C)=O (stereo unspecified) | -37.5% (active) | 15.6% | -80.3% (active) | 5.19% (active) |  | -5.8% (active) | 2.49% (active) | 1.86% (active) |  | -6.91% (active) | -55.7% (active) | 5.74% (active) | -1.2% (active) |  |  | -90.3% (active) |  | -42.6% (active) | -49.6% (active)
4 | CCC(CC)(c1ccccc1)C(OC(N)=O)c1ccccc1 (stereo unspecified) | 81.8% | 85% | 78.6% | 76% | 87.7% |  | 71.4% |  | 87.4% |  | 79.7% | 89% | 88.2% |  |  | 86.7% | 80.2% | 82.2% | 
